Drawing on PubChem BioAssay (NCI), this text covers growth inhibition for 9 molecules.

The nature of assay [1]: NCI Yeast Anticancer Drug Screen. Data for the rad50 strain (AID 155).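 Also: 0% = growth of vehicle-only cultures of the same strain.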 The settings on record: S. cerevisiae rad50 strain growth inhibition, stronger effect = higher value. A digest of the protocol: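 A DNA repair-deficient yeast mutant serves as the test organism; compound-induced growth inhibition is calculated against vehicle-treated cells.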
Assay [2] is described as follows: NCI Yeast Anticancer Drug Screen. Data for the mec2-1 strain (AID 157). The settings on record: S. cerevisiae mec2-1 strain, stronger effect = higher value. A digest of the protocol: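 Strain: mec2-1 (DNA repair/cell cycle alteration). Compound exposure, then growth measured; inhibition expressed relative to vehicle.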
Assay [3] in a line: NCI Yeast Anticancer Drug Screen. Data for the sgs1 mgt1 strain (AID 161).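 Also: 0% = growth of cultures given vehicle only.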 The settings on record: S. cerevisiae sgs1 mgt1 strain, stronger effect = higher value. The method in brief: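 Test agents were incubated with a DNA-repair-mutant yeast strain. Growth was then read and compared against vehicle-treated controls.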
Assay [4] can be described thus: NCI Yeast Anticancer Drug Screen. Data for the cln2 rad14 strain (AID 165).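 Also: 0% = growth equal to vehicle treated cultures.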 Particulars: S. cerevisiae cln2 rad14 strain, stronger effect = higher value. The method in brief:
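Compounds are applied to the cln2 rad14 yeast strain, and growth is then compared with that of vehicle-treated cultures to give inhibition.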

Assay [5] is described as follows: NCI Yeast Anticancer Drug Screen. Data for the bub3 strain (AID 167). The settings on record: S. cerevisiae bub3 mutant strain, stronger effect = higher value. A digest of the protocol: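 Inhibition values come from growth of compound-treated mutant yeast normalised to vehicle-treated controls.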
A short description of assay [6]: NCI Yeast Anticancer Drug Screen. Data for the mlh1 rad18 strain (AID 175). Particulars: S. cerevisiae mlh1 rad18 strain growth inhibition, stronger effect = higher value. A digest of the protocol: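 Read-out is yeast growth inhibition, calculated against vehicle-only controls. The compound was applied to a strain engineered with DNA damage repair alterations.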
Setting [7] is: at 5.0 µM (retest, dose inferred, filed as 0.5).
Where [8] appears, read: at 50.0 µM (retest, dose inferred, filed as 5.0).

About 79,000 compounds went through this panel and 15% of them were active in at least one assay; those are over-represented in the sample as a whole. Unmarked numbers belong to inactive results. The source made the active and inactive calls. Rule as the data show it: active = growth inhibition above about 70%; inactive = the rest.

For `ClC(Cl)(Cl)C1=CC2c3ccccc3C1c1ccccc12`, the growth inhibition is -14% in assay [1] (setting [7]); 91% (active) in assay [1] (setting [8]); 89.7% (active) in assay [1] (at 50.0 µM); 0% in assay [2] (setting [7]); 91% (active) in assay [2] (setting [8]); 21.6% in assay [2] (at 50.0 µM). Moreover, the growth inhibition was -7% in assay [3] (setting [7]); 91% (active) in assay [3] (setting [8]); 87.8% (active) in assay [3] (at 50.0 µM); -3% in assay [4] (setting [7]); 90% (active) in assay [4] (setting [8]); 22.8% in assay [4] (at 50.0 µM). Moreover, the growth inhibition in assay [5] (setting [7]) was -9%; in assay [5] (setting [8]) it was 92% (active); in assay [5] (at 50.0 µM), 28.7%; in assay [6] (setting [7]), -6%; in assay [6] (setting [8]), 92% (active); in assay [6] (at 50.0 µM) it was 89.5% (active).

`CC(C)(C)C(=O)CC(=O)C(F)(F)C(F)(F)C(F)(F)F.CC(C)(C)C(=O)CC(=O)C(F)(F)C(F)(F)C(F)(F)F.CC(C)(C)C(=O)CC(=O)C(F)(F)C(F)(F)C(F)(F)F.[Gd]`: the growth inhibition in assay [1] (setting [7]) is -7%; in assay [1] (setting [8]), 79% (active); in assay [1] (at 50.0 µM), 89.3% (active); in assay [2] (setting [7]), -9%; in assay [2] (setting [8]) it was 85% (active); in assay [2] (at 50.0 µM), 91.4% (active). Besides, the growth inhibition in assay [3] (setting [7]) was 3%; in assay [3] (setting [8]), 82% (active); in assay [3] (at 50.0 µM) it was 90.7% (active); in assay [4] (setting [7]), 9%; in assay [4] (setting [8]) it was 87% (active); in assay [4] (at 50.0 µM) it was 82.7% (active). Besides, the growth inhibition was -17% in assay [5] (setting [7]); 96% (active) in assay [5] (setting [8]); 89.2% (active) in assay [5] (at 50.0 µM); -7% in assay [6] (setting [7]); 93% (active) in assay [6] (setting [8]); 88.8% (active) in assay [6] (at 50.0 µM).

Consider `O=C1C2C3C=CC(C2C(=O)N1CN1CCOCC1)C1C2C(=O)N(CN4CCOCC4)C(=O)C2C31` (configuration not stated), for which the growth inhibition is -6% in assay [1] (setting [7]); -10% in assay [1] (setting [8]); 1.85% in assay [1] (at 50.0 µM); 11% in assay [2] (setting [7]); 3% in assay [2] (setting [8]); 10.2% in assay [2] (at 50.0 µM). Also, the growth inhibition in assay [3] (setting [7]) was -4%; in assay [3] (setting [8]), -25%; in assay [3] (at 50.0 µM) it was -1.35%; in assay [4] (setting [7]), -26%; in assay [4] (setting [8]), -7%; in assay [4] (at 50.0 µM), 39%. The growth inhibition is 1% in assay [5] (setting [7]); -9% in assay [5] (setting [8]); -17.8% in assay [5] (at 50.0 µM); -31% in assay [6] (setting [7]); -12% in assay [6] (setting [8]); 0.8% in assay [6] (at 50.0 µM).

With `CCOC1=Cc2c(oc3c(C(C)(C)C)cc(OCC)cc23)OC(C(C)(C)C)=C1`, the growth inhibition in assay [1] (setting [7]) is 22%; in assay [1] (setting [8]), 95% (active); in assay [1] (at 50.0 µM) it was 71.2% (active); in assay [2] (setting [7]), 22%; in assay [2] (setting [8]), 98% (active); in assay [2] (at 50.0 µM) it was 85.3% (active). For the same molecule, the growth inhibition in assay [3] (setting [7]) is 28%; in assay [3] (setting [8]), 97% (active); in assay [3] (at 50.0 µM), 73.4% (active); in assay [4] (setting [7]), 13%; in assay [4] (setting [8]) it was 96% (active); in assay [4] (at 50.0 µM) it was 75.7% (active). For the same molecule, the growth inhibition in assay [5] (setting [7]) was 32%; in assay [5] (setting [8]), 98% (active); in assay [5] (at 50.0 µM), 78.7% (active); in assay [6] (setting [7]), 44%; in assay [6] (setting [8]), 94% (active); in assay [6] (at 50.0 µM), 19.6%.

Regarding `Cc1c2ccccc2c(CCl)c2ccc3ccccc3c12`, the growth inhibition in assay [1] (setting [7]) was 99% (active); in assay [1] (setting [8]) it was 98% (active); in assay [1] (at 50.0 µM) it was 97.7% (active); in assay [2] (setting [7]), 100% (active); in assay [2] (setting [8]), 99% (active); in assay [2] (at 50.0 µM) it was 97.2% (active). For the same molecule, the growth inhibition was 100% (active) in assay [3] (setting [7]); 99% (active) in assay [3] (setting [8]); 98.3% (active) in assay [3] (at 50.0 µM); 99% (active) in assay [4] (setting [7]); 99% (active) in assay [4] (setting [8]); 97.5% (active) in assay [4] (at 50.0 µM). In addition, the growth inhibition was 99% (active) in assay [5] (setting [7]); 99% (active) in assay [5] (setting [8]); 98.8% (active) in assay [5] (at 50.0 µM); 100% (active) in assay [6] (setting [7]); 99% (active) in assay [6] (setting [8]); 96.8% (active) in assay [6] (at 50.0 µM).

Consider `COc1ccc(Cc2ccccc2C(=O)O)c2ccccc12`, for which the growth inhibition was 97% (active) in assay [1] (setting [7]); 96% (active) in assay [1] (setting [8]); 99.1% (active) in assay [1] (at 50.0 µM); 98% (active) in assay [2] (setting [7]); 98% (active) in assay [2] (setting [8]); 99.2% (active) in assay [2] (at 50.0 µM). Also, the growth inhibition in assay [3] (setting [7]) was 97% (active); in assay [3] (setting [8]) it was 99% (active); in assay [3] (at 50.0 µM) it was 99.5% (active); in assay [4] (setting [7]), 95% (active); in assay [4] (setting [8]), 96% (active); in assay [4] (at 50.0 µM) it was 98.7% (active). Moreover, the growth inhibition in assay [5] (setting [7]) was 96% (active); in assay [5] (setting [8]), 98% (active); in assay [5] (at 50.0 µM) it was 98.9% (active); in assay [6] (setting [7]), 97% (active); in assay [6] (setting [8]), 98% (active); in assay [6] (at 50.0 µM), 99% (active).

As for `CCO/C=C1/N=C(c2cc(Cl)cc([N+](=O)[O-])c2)OC1=O`, the growth inhibition in assay [1] (setting [7]) was 4%; in assay [1] (setting [8]), -7%; in assay [1] (at 50.0 µM) it was 11.7%; in assay [2] (setting [7]), -2%; in assay [2] (setting [8]) it was 12%; in assay [2] (at 50.0 µM), 1.3%. Moreover, the growth inhibition in assay [3] (setting [7]) was -15%; in assay [3] (setting [8]), 2%; in assay [3] (at 50.0 µM) it was 13.7%; in assay [4] (setting [7]), 18%; in assay [4] (setting [8]), 22%; in assay [4] (at 50.0 µM), -60.5%. Also, the growth inhibition in assay [5] (setting [7]) is 6%; in assay [5] (setting [8]), 5%; in assay [5] (at 50.0 µM), -8.75%; in assay [6] (setting [7]), -15%; in assay [6] (setting [8]), 6%; in assay [6] (at 50.0 µM), 9.15%.

Take `COc1cccc2c1C(=O)c1c(O)c3c(c(O)c1C2=O)CC(O)(C(C)=O)CC3OC1OC(COC(C)=O)C(OC(C)=O)C(OC(C)=O)C1OC(C)=O` (configuration not stated): the growth inhibition in assay [1] (setting [7]) is 5%; in assay [1] (setting [8]) it was 58%; in assay [1] (at 50.0 µM) it was 95.5% (active); in assay [2] (setting [7]), 49%; in assay [2] (setting [8]), 30%; in assay [2] (at 50.0 µM) it was 97.5% (active). Also, the growth inhibition was 3% in assay [3] (setting [7]); 33% in assay [3] (setting [8]); 97.8% (active) in assay [3] (at 50.0 µM); 5% in assay [4] (setting [7]); 8% in assay [4] (setting [8]); 97.2% (active) in assay [4] (at 50.0 µM). For the same molecule, the growth inhibition was 2% in assay [5] (setting [7]); 83% (active) in assay [5] (setting [8]); 98.9% (active) in assay [5] (at 50.0 µM); 3% in assay [6] (setting [7]); 59% in assay [6] (setting [8]); 98% (active) in assay [6] (at 50.0 µM).

For `CCCCCCCCCCN1CCN(C(=O)OCC)CC1`, the growth inhibition was 51% in assay [1] (setting [7]); 68% in assay [1] (setting [8]); 95% (active) in assay [1] (at 50.0 µM); 54% in assay [2] (setting [7]); 77% (active) in assay [2] (setting [8]); 72.2% (active) in assay [2] (at 50.0 µM). Further, the growth inhibition in assay [3] (setting [7]) was 67%; in assay [3] (setting [8]) it was 97% (active); in assay [3] (at 50.0 µM), 94.7% (active); in assay [4] (setting [7]), 58%; in assay [4] (setting [8]) it was 67%; in assay [4] (at 50.0 µM) it was 90.7% (active). Besides, the growth inhibition in assay [5] (setting [7]) was 62%; in assay [5] (setting [8]), 80% (active); in assay [5] (at 50.0 µM) it was 95.8% (active); in assay [6] (setting [7]), 79% (active); in assay [6] (setting [8]), 91% (active); in assay [6] (at 50.0 µM), 89.2% (active).
